PubChem BioAssay (NCI)
This is part of a sample that, as a whole, favours compounds with a hit. Of some 83,000 tested, about 20% had one in any assay.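 A percent growth of 40 corresponds to 60% growth inhibition; 0 means no net growth; -100 means all cells died. Active threshold: below 10.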 The source made the active and inactive calls.

Key:
Assay in all cases: NCI-60 one-dose screen, 48 h (100 = growth as untreated, 0 = no growth, -100 = all killed)
Settings in all cases: 10 µM
[1] = tested on: NCI-H23 lung
[2] = tested on: NCI-H226 lung
[3] = tested on: HOP-62 NSCLC
[4] = tested on: NCI-H460 lung
[5] = tested on: HOP-92 NSCLC
[6] = tested on: NCI-H522 lung
[7] = tested on: A549/ATCC NSCLC
[8] = tested on: 786-0 renal
[9] = tested on: COLO 205 colon
[10] = tested on: DU-145 prostate
[11] = tested on: K-562 leukemia
[12] = tested on: MALME-3M melanoma
[13] = tested on: MDA-MB-231 breast
[14] = tested on: RXF 393 renal
[15] = tested on: SF-268 CNS
[16] = tested on: SF-295 CNS
[17] = tested on: SF-539 CNS
[18] = tested on: M14 melanoma
[19] = tested on: UACC-257 melanoma

Measured: growth

CCC(C)[C@H](NC(C)=O)C(=O)N[C@@H](CCCNC(=N)N)C(=O)N[C@@H](CCCCN)C(=O)N[C@@H](CC1CCC(O)CC1)C(=O)NC(C(=O)N[C@@H](CCSC)C(=O)N[C@@H](CCCNC(=N)N)C(=O)N[C@@]1(C)CCC/C=C\CCC[C@@](C)(C(=O)NC(C(=O)N[C@@H](CCC(=O)O)C(=O)N[C@@H](CC(C)C)C(=O)N[C@H](C(=O)N[C@@H](CCC(=O)O)C(N)=O)C(C)C)[C@@H](C)O)NC(=O)[C@H](CCC(N)=O)NC(=O)[C@H](CC(C)C)NC(=O)[C@H](CC(C)C)NC1=O)[C@@H](C)O (some centres undefined)
inactive: [1] 106% | [2] 108% | [3] 108% | [4] 103% | [5] 103% | [6] 102% | [7] 96.3% | [8] 98.7% | [9] 89.9% | [10] 93.7% | [11] 95.4% | [12] 102% | [13] 98.8% | [14] 86.4% | [15] 47.9% | [16] 101% | [17] 97.7% | [18] 75.6%

C#CCOc1c(OC)cc(C(=O)/C(C)=C/c2cccc(N=[N+]=[N-])c2)cc1OC
active: [6] -48.6% | [9] -31.8% | [14] -8.56% | [16] 8.17% | [17] -12.5% | [18] 5.53%
inactive: [1] 36.4% | [2] 68.9% | [3] 36% | [4] 16.7% | [5] 63.1% | [7] 18.8% | [8] 23.7% | [10] 11.7% | [11] 14.4% | [12] 54.7% | [13] 30.5% | [15] 42.6%

COc1ccc(/C=C/C(=O)C(=O)/C=C/c2ccc(OC)c(OC)c2)cc1OC
inactive: [1] 21.6% | [2] 38.9% | [3] 93.2% | [4] 51.7% | [5] 109% | [6] 47.8% | [7] 69.9% | [10] 22.5% | [12] 54.5% | [15] 13.2% | [16] 73.8%
active: [8] 3.43% | [9] -20.8% | [11] 7.11% | [13] 2.99% | [14] -63.3% | [17] 6.56% | [18] -10.5%

CC(=O)N[C@H](C(=O)N[C@@H](CCCNC(=N)N)C(=O)N[C@@H](CCCCN)C(=O)N[C@@H](CCCNC(=N)N)C(=O)N[C@]1(C)CCCCCC/C=C\CCC[C@@](C)(C(=O)N[C@@H](CCCNC(=N)N)C(=O)N[C@@H](CCC(=O)O)C(=O)N[C@@H](CC(C)C)C(=O)N[C@H](C(=O)N[C@@H](CCC(=O)O)C(N)=O)C(C)C)NC(=O)[C@H](CCC(N)=O)NC(=O)[C@H](CC(C)C)NC(=O)[C@H](CC(C)C)NC(=O)[C@H](CCCNC(=N)N)NC(=O)[C@H](CCCNC(=N)N)NC(=O)[C@H](CC(C)C)NC1=O)C(C)C
active: [1] 1.83% | [2] 9.55% | [3] -31.5% | [4] -9.29% | [5] -63.6% | [8] -51.4% | [9] -29.5% | [10] -72.7% | [11] -18.8% | [12] -28.7% | [13] -39.5% | [14] -51.5% | [15] -51.5% | [17] -47% | [18] -41.9%
inactive: [6] 28.7% | [7] 12.4% | [16] 14.3%

OCCn1cccn1
inactive: [1] 93.1% | [2] 99.9% | [3] 104% | [4] 102% | [5] 101% | [6] 101% | [7] 111% | [8] 109% | [9] 125% | [10] 104% | [11] 101% | [13] 103% | [14] 93.8% | [15] 100% | [16] 108% | [17] 98.3% | [19] 136%

CC[N+](CC)=c1ccc2nc3c(cc(NCc4ccccc4)c4ccccc43)oc-2c1
active: [1] -76% | [2] -34.4% | [3] -99.6% | [4] -66.4% | [5] -7.03% | [6] -82.3% | [7] -90.2% | [8] -62.7% | [9] -89.4% | [10] -95.8% | [11] -26.1% | [13] -69.6% | [14] -91.4% | [15] -15.9% | [16] -98.9% | [17] -87% | [19] -98.4% | [18] -74.4%

CC(=O)N[C@H](C(=O)N[C@@H](CCCNC(=N)N)C(=O)N[C@@H](CCCCN)C(=O)N[C@@H](CCCNC(=N)N)C(=O)NC(C(=O)N[C@@H](CC(C)C)C(=O)N[C@@H](CCCNC(=N)N)C(=O)N[C@@]1(C)CCC/C=C\CCC[C@@](C)(C(=O)N[C@@H](CCCNC(=N)N)C(=O)N[C@@H](CCC(=O)O)C(=O)N[C@@H](CC(C)C)C(=O)N[C@H](C(=O)N[C@@H](CCC(=O)O)C(N)=O)C(C)C)NC(=O)[C@H](CCC(N)=O)NC(=O)[C@H](CC(C)C)NC(=O)[C@H](CC(C)C)NC1=O)[C@@H](C)O)C(C)C (some centres undefined)
active: [1] -34.6% | [2] 7.17% | [3] -43.1% | [4] -63.6% | [5] -76% | [8] -85.6% | [9] -53% | [10] -58.3% | [11] -44.5% | [12] -68.7% | [13] -52.1% | [14] -43.9% | [15] -80.9% | [16] -4.34% | [17] -78% | [18] -61.2%
inactive: [6] 36.5% | [7] 27.8%

Cc1cc(=O)n2nnc3cc(C(F)(F)F)ccc3n12
inactive: [1] 101% | [2] 115% | [3] 117% | [4] 114% | [5] 93.9% | [6] 97.4% | [7] 105% | [8] 104% | [9] 108% | [10] 105% | [11] 99.1% | [13] 108% | [14] 123% | [15] 107% | [16] 92.7% | [17] 106% | [19] 106% | [18] 113%

O=C(CCNC(=O)c1nc(-c2ccccc2)n(-c2ccc(Cl)cc2)n1)NO
inactive: [1] 101% | [2] 96.7% | [3] 83.7% | [4] 104% | [5] 108% | [6] 82.4% | [7] 88.6% | [8] 96.2% | [9] 94.8% | [10] 102% | [11] 105% | [12] 97.4% | [13] 102% | [14] 99.6% | [15] 93.9% | [16] 99% | [17] 84.6% | [18] 97%

Nc1nc(Cn2c(-c3nonc3N)nc3ccccc32)nc(N2CCCCC2)n1
inactive: [1] 90.5% | [2] 94.4% | [3] 91.7% | [4] 99.4% | [5] 82.3% | [6] 71.7% | [7] 93.1% | [8] 92% | [9] 94.4% | [10] 99% | [11] 49.3% | [13] 84.8% | [14] 87.7% | [15] 95.6% | [16] 96.7% | [17] 101% | [19] 93.1% | [18] 98.4%

COc1cc(-c2csc(NC(=O)Nc3ccc(Cl)c(C(F)(F)F)c3)n2)cc(OC)c1OC
active: [1] 1.27% | [2] -6.43% | [3] -23.8% | [4] 2.24% | [5] -35.4% | [6] -25.4% | [7] 0.191% | [8] -12.4% | [9] -58.1% | [12] -28.1% | [13] -32.2% | [14] -6.49% | [16] -34.7% | [17] 5.05% | [18] -4.86%
inactive: [10] 14.4% | [11] 14.2% | [15] 21.3%

CNC(=O)c1cc(Oc2ccc3c(c2)sc2nc(-c4ccc(N)cc4)cn23)ccn1
active: [6] -22.6% | [9] -11.1% | [10] 7.79% | [17] 6.43%
inactive: [1] 35% | [2] 61.8% | [3] 46.8% | [4] 10.1% | [5] 58.4% | [7] 24.5% | [8] 19.4% | [11] 12% | [12] 66.8% | [13] 22.2% | [14] 43.8% | [15] 41.9% | [16] 18% | [18] 15.5%

O=C(Nc1ccc(OS(=O)(=O)c2ccccc2)cc1)C1CCCCC1
inactive: [1] 88% | [2] 87% | [3] 94.5% | [4] 99.8% | [5] 98.5% | [6] 75.4% | [7] 90.5% | [8] 89.9% | [9] 97% | [10] 92.8% | [11] 60.6% | [12] 81.9% | [13] 73.1% | [14] 87.5% | [15] 90.2% | [16] 89.7% | [17] 80.4% | [18] 70.3%

O=C(CN1CCN(C(=O)c2ccccc2)CC1)Nc1ccccc1SCc1ccccc1
inactive: [1] 79% | [2] 81.5% | [3] 89.6% | [4] 96.8% | [5] 71.4% | [6] 50.9% | [7] 83.4% | [8] 79.3% | [9] 82.3% | [10] 101% | [11] 66% | [12] 86.1% | [13] 68.7% | [14] 111% | [15] 90.9% | [16] 86.9% | [17] 89.1% | [18] 79.4%

COc1ccc(-c2nc(-c3nc4ccc(C)cc4[nH]3)cc3c2[nH]c2ccccc23)cc1
inactive: [1] 39% | [2] 63.9% | [3] 55.3% | [4] 32.8% | [5] 33% | [6] 14.7% | [7] 28% | [8] 69.9% | [9] 46.9% | [10] 41.4% | [11] 17% | [13] 15.8% | [14] 27.9% | [15] 50.3% | [16] 25.5% | [17] 50.2% | [19] 69.6% | [18] 31.5%
